Experimental findings from PubChem BioAssay (EPA / NIEHS) are described below.

The target in experiment [1] is CCAAT/enhancer-binding protein beta (Homo sapiens) (UniProt P17676). Nature of the experiment: ATG_C_EBP_CIS: Attagene CIS-FACTORIAL HepG2 Assay for human CCAAT/Enhancer Binding Protein (C/EBP) beta (AID 2282927). To be noted: HepG2 Attagene cis-factorial transcription factor reporter; actives raise or lower the signal. The method, boiled down:
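HepG2 transiently transfected with multiplexed reporter units under cis-regulatory promoters reporting endogenous C/EBPb activity. After 24 h exposure, reporter mRNA assayed by RT-PCR, fluorescent labelling, HpaI digestion and capillary electrophoresis; bidirectional fitting versus DMSO.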

Experiment [2] can be described thus: ATG_DR4_LXR_CIS: Attagene CIS-FACTORIAL HepG2 Assay for human Liver X Receptor (LXR), DR4 submotif (AID 2282929). To be noted: HepG2 Attagene DR4 cis-reporter, mRNA transcription; actives raise or lower the signal. The method, boiled down:
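Total RNA from 24 h-treated, MRTU-transfected HepG2 cells underwent reverse transcription, PCR, fluorescent primer extension and restriction digestion before capillary electrophoresis. Both increases and decreases in reporter signal were fitted against DMSO.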

Experiment [3] can be described thus: ATG_AP_2_CIS: Attagene CIS-FACTORIAL HepG2 Assay for human Activator Protein 2 (AP-2) (AID 2282932). The following applies: HepG2 AP-2 cis-reporter, Attagene transcription factor profiling; actives raise or lower the signal. The method, boiled down:
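Liver-derived HepG2 line, cis-reporter system measuring endogenous factors; 24 h dosing; reporter mRNA detected by fluorescent RT-PCR and capillary electrophoresis.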

Experiment [4] concerns the target Transcription factor E2F1 (Homo sapiens) (UniProt Q01094). Nature of the experiment: ATG_E2F_CIS: Attagene CIS-FACTORIAL HepG2 Assay for human E2F Transcription Factor 1 (AID 2282935). To be noted: HepG2 Attagene cis-reporter, E2F reporter RNA transcripts; actives raise or lower the signal. An outline of the steps: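 Liver-derived HepG2 cells expressing transfected promoter-driven reporter units received test chemical for 24 hours. Signal gains or losses were fitted bidirectionally against DMSO.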

Experiment [5] is described as follows: ATG_E_Box_CIS: Attagene CIS-FACTORIAL HepG2 Assay for human Enhancer Box (E-box) (AID 2282936). The following applies: HepG2 E-box cis-reporter transcription, actives raise or lower the signal. An outline of the steps: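 In this cell-based setup, HepG2 cells bearing transfected promoter-driven reporter units were exposed to chemicals for 24 h; reporter transcripts were amplified, 6-FAM-labelled, cut with HpaI and sized by capillary electrophoresis.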

A short description of experiment [6]: ATG_M_19_CIS: Attagene CIS-FACTORIAL HepG2 Assay for M19 Transcription Factor (Internal Marker) (AID 2282939). To be noted: HepG2 Attagene CIS-FACTORIAL M19 internal marker reporter; actives raise or lower the signal. The method, boiled down: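 Chemical-treated HepG2 (24 h) with MRTU constructs; reporter transcripts detected by fluorescent RT-PCR fragment analysis on capillary electrophoresis. Internal background marker, DMSO as baseline.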

A short description of experiment [7]: ATG_GLI_CIS: Attagene CIS-FACTORIAL HepG2 Assay for human Zinc Finger Protein GLI1 (AID 2282945). The following applies: HepG2, Attagene cis-factorial reporter mRNA, GLI element; actives raise or lower the signal. An outline of the steps: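 Transiently transfected HepG2 cells report endogenous transcription factor activity via cis-element-driven reporter units. After 24 h compound exposure, reporter mRNA was measured by RT-PCR with capillary electrophoresis; bidirectional fitting against DMSO baseline.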

The nature of experiment [8]: ATG_ISRE_CIS: Attagene CIS-FACTORIAL HepG2 Assay for human Interferon Regulatory Factor 1 (IRF1) binding to an Interferon-Stimulated Response Element (ISRE) (AID 2282948). To be noted: HepG2 ISRE cis-reporter (Attagene), mRNA transcription readout; actives raise or lower the signal. The method, boiled down:
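Endogenous transcription factor activity read as reporter transcript abundance via RT-PCR and capillary electrophoresis. HepG2 cells transiently transfected, 24 h chemical exposure. Gain or loss fitted against DMSO baseline.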

Experiment [9] can be described thus: ATG_M_32_CIS: Attagene CIS-FACTORIAL HepG2 Assay for M32 Transcription Factor (Internal Marker) (AID 2282949).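 Note: background control marker of the multiplexed CIS panel rather than a real target.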 To be noted: HepG2 Attagene cis-factorial M32 reporter, mRNA; actives raise or lower the signal. An outline of the steps:
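HepG2 transfectants (cis-regulated reporter transcription units) dosed 24 h. Reporter mRNA by RT-PCR plus CE, analysed as gain or loss relative to DMSO.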

The nature of experiment [10]: ATG_PXRE_CIS: Attagene CIS-FACTORIAL HepG2 Assay for human Pregnane X Receptor Element (PXRE) (AID 2282957). The following applies: HepG2 Attagene CIS-FACTORIAL PXRE reporter, mRNA; actives raise or lower the signal. An outline of the steps: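 Bidirectional activity, baselined to DMSO, derived from reporter mRNA fluorescence (RT-PCR plus capillary electrophoresis) in HepG2 cells bearing cis-promoter reporter units, 24 h exposure.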

Experiment [11] can be described thus: ATG_Sox_CIS: Attagene CIS-FACTORIAL HepG2 Assay for human SRY-box transcription factor (SOX) (AID 2282960). To be noted: HepG2 Attagene cis-factorial SOX reporter, mRNA; actives raise or lower the signal. An outline of the steps:
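HepG2, cis reporter units, 24 h exposure. Reporter mRNA: RT-PCR → FAM labelling → HpaI → CE fluorescence. Bidirectional fit vs DMSO.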

For experiment [12], the target named is Transcription factor Sp1 (Homo sapiens) (UniProt P08047). The experiment is described as follows: ATG_Sp1_CIS: Attagene CIS-FACTORIAL HepG2 Assay for human Specificity Protein 1 (Sp1) (AID 2282961). To be noted: HepG2 Sp1 cis-reporter transcription, actives raise or lower the signal. An outline of the steps: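 Liver-derived HepG2 cells, cis-element reporter library, 24 h treatment; RNA isolated, cDNA amplified with reporter-specific primers, FAM-labeled fragments sized on capillary analyzer. DMSO baseline, bidirectional curve fit.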

Experiment [13] concerns the target Signal transducer and activator of transcription 3 (Homo sapiens) (UniProt P40763). The experiment is described as follows: ATG_STAT3_CIS: Attagene CIS-FACTORIAL HepG2 Assay for human Signal Transducer and Activator of Transcription 3 (STAT3) (AID 2282963). The following applies: HepG2, Attagene cis-factorial STAT3 reporter transcription; actives raise or lower the signal. The method, boiled down:
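Fluorescence intensity of 6-FAM-labelled reporter fragments, separated by capillary electrophoresis after RT-PCR, gave the signal. Cells were HepG2 transfected with cis-element reporter units and treated 24 h; fitting was bidirectional relative to DMSO.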

Experiment [14] in a line: ATG_TA_CIS: Attagene CIS-FACTORIAL HepG2 Assay for human TA Basal Promoter (AID 2282964). To be noted: HepG2 Attagene CIS-factorial TA basal promoter reporter; actives raise or lower the signal. An outline of the steps:
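Background internal-marker endpoint from a 52-component HepG2 cis-reporter panel. Cells treated 24 h; reporter transcripts quantified via RT-PCR and CE fluorescence against DMSO baseline.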

A short description of experiment [15]: ATG_TCF_b_cat_CIS: Attagene CIS-FACTORIAL HepG2 Assay for human T-Cell-Factor with beta-catenin (TCF/b-cat) (AID 2282965). The following applies: HepG2 TCF/beta-catenin cis-reporter transcription, actives raise or lower the signal. An outline of the steps: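 HepG2 cells transiently transfected with cis-promoter-driven multiplexed reporter units; reporter mRNA measured 24 h after dosing by RT-PCR, FAM labelling, HpaI digestion and capillary electrophoresis. Bidirectional fitting relative to DMSO baseline.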

The nature of experiment [16]: ATG_TAL_CIS: Attagene CIS-FACTORIAL HepG2 Assay for human TAL Basal Promoter (AID 2282966).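 Note: background control endpoint measuring basal TAL promoter reporter mRNA not a specific factor.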 The following applies: HepG2 Attagene cis-factorial TAL promoter reporter; actives raise or lower the signal. The method, boiled down:
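Human hepatoma HepG2 cells, transfected with promoter-regulated reporter units, were treated 24 h. Reporter transcript levels, measured through RT-PCR and capillary electrophoresis, were fitted for gain or loss relative to DMSO.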

The target of experiment [17] is X-box-binding protein 1 (Homo sapiens) (UniProt P17861). The experiment is described as follows: ATG_Xbp1_CIS: Attagene CIS-FACTORIAL HepG2 Assay for human X-box Binding Protein 1 (XBP1) (AID 2282972). The following applies: HepG2 XBP1 cis-element reporter, Attagene multiplex; actives raise or lower the signal. The method, boiled down:
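Reporter transcripts were quantified by RT-PCR with fluorescent primer extension and capillary electrophoresis after 24 h chemical exposure. Cells: transiently transfected HepG2 carrying cis-regulated reporter constructs; data fitted bidirectionally relative to DMSO.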

For experiment [18], the target named is Transcriptional activator Myb (Homo sapiens) (UniProt P10242). The experiment is described as follows: ATG_Myb_CIS: Attagene CIS-FACTORIAL HepG2 Assay for human Myeloblastosis (Myb) Proto-Oncogene Transcription Factor (AID 2282986). The following applies: HepG2 Attagene CIS-FACTORIAL Myb reporter transcription; actives raise or lower the signal. The method, boiled down: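 After 24 h of compound dosing, total RNA from transfected HepG2 cells is reverse-transcribed and the reporter sequences amplified, labeled and separated by capillary electrophoresis. Values come from bidirectional fitting against DMSO.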

The target in experiment [19] is Myc proto-oncogene protein (Homo sapiens) (UniProt P01106). The experiment is described as follows: ATG_Myc_CIS: Attagene CIS-FACTORIAL HepG2 Assay for human Myelocytomatosis (Myc) Proto-Oncogene Transcription Factor (AID 2282990). To be noted: HepG2, Attagene cis-reporter transcription factor activity; actives raise or lower the signal. An outline of the steps:
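Transiently transfected HepG2 cells bearing cis-promoter reporter units for endogenous transcription factors; 24 h exposure. Reporter mRNA measured by RT-PCR, 6-FAM primer extension, HpaI cut and capillary electrophoresis; bidirectional fit relative to DMSO.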

The nature of experiment [20]: ATG_Oct_MLP_CIS: Attagene CIS-FACTORIAL HepG2 Assay for human Octamer-Binding Transcription Factor (Oct) (AID 2282993). The following applies: HepG2 Attagene cis-factorial Oct reporter, mRNA; actives raise or lower the signal. The method, boiled down:
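Using HepG2 cells bearing transfected cis-reporter constructs, mRNA induction was read after 24 h by fluorescent RT-PCR and capillary electrophoresis, with DMSO defining baseline for gain- or loss-of-signal fits.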

Calls of active or inactive are those of the source. Rule for the calls: active = hit-call score of the fitted dose curve at least 0.9, where 1 is the maximum; inactive = score below 0.9.

Sequence of X-box-binding protein 1 (Homo sapiens) (P17861 whole entry, looked up): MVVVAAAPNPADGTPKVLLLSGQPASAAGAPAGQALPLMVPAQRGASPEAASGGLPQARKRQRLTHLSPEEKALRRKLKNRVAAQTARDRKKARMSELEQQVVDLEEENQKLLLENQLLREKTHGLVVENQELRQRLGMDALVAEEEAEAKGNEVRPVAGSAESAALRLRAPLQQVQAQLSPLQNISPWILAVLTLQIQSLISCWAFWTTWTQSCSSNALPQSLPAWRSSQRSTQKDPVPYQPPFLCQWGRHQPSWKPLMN
Sequence of Transcription factor E2F1 (Homo sapiens) (Q01094 whole entry, looked up): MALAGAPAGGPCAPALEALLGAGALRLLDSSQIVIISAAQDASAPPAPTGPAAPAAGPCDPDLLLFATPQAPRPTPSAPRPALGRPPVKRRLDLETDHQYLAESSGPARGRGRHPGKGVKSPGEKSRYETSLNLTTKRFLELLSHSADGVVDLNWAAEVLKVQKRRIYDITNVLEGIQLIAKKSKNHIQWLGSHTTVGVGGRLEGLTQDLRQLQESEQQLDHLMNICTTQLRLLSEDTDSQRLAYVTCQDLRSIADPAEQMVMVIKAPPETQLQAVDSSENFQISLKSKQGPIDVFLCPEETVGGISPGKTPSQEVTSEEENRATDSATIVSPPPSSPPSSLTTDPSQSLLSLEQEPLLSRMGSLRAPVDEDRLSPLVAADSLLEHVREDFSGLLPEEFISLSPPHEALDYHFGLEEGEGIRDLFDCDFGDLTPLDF
Sequence of Signal transducer and activator of transcription 3 (Homo sapiens) (P40763 whole entry, looked up, the tested form may be a part): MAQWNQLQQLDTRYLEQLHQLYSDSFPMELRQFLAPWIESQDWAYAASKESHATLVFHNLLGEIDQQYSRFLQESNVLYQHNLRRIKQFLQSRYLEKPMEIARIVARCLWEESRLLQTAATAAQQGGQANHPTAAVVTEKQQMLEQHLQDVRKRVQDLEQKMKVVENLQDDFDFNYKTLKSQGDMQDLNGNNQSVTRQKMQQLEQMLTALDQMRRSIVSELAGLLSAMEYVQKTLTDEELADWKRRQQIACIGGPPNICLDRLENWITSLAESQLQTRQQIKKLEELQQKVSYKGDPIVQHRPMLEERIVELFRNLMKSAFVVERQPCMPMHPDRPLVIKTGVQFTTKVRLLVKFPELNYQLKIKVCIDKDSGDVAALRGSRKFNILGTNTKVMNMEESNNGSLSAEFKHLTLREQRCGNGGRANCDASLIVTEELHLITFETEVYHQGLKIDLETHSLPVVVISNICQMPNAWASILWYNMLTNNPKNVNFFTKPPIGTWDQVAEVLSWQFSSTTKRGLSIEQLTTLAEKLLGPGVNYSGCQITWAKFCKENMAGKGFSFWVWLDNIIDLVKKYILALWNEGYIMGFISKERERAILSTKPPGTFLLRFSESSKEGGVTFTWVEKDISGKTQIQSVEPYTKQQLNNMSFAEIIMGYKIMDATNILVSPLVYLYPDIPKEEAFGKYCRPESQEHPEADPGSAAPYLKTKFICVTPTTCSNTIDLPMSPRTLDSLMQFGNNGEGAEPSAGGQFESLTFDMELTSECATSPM
Sequence of CCAAT/enhancer-binding protein beta (Homo sapiens) (P17676 whole entry, looked up): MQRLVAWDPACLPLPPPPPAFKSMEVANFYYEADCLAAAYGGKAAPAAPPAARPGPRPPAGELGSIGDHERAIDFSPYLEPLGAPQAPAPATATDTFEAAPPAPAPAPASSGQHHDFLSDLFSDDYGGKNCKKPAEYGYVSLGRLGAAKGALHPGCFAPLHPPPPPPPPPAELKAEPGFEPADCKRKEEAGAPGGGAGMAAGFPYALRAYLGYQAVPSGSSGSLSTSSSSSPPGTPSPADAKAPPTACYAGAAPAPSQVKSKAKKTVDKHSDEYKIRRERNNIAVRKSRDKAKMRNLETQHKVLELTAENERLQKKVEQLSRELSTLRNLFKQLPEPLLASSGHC
Sequence of Myc proto-oncogene protein (Homo sapiens) (P01106 whole entry, looked up): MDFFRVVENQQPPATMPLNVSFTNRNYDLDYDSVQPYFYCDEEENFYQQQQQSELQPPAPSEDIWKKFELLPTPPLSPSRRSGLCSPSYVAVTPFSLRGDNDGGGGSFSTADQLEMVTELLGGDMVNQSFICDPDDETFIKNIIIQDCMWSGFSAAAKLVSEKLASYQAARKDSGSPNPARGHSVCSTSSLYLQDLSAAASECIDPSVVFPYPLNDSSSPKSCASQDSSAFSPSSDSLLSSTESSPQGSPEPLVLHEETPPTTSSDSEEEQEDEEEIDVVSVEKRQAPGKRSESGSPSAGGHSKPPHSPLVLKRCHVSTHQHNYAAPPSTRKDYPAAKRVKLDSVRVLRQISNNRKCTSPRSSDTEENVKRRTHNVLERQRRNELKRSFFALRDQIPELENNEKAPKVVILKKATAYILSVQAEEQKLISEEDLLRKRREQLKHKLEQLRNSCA
Sequence of Transcription factor Sp1 (Homo sapiens) (P08047 whole entry, looked up, the tested form may be a part): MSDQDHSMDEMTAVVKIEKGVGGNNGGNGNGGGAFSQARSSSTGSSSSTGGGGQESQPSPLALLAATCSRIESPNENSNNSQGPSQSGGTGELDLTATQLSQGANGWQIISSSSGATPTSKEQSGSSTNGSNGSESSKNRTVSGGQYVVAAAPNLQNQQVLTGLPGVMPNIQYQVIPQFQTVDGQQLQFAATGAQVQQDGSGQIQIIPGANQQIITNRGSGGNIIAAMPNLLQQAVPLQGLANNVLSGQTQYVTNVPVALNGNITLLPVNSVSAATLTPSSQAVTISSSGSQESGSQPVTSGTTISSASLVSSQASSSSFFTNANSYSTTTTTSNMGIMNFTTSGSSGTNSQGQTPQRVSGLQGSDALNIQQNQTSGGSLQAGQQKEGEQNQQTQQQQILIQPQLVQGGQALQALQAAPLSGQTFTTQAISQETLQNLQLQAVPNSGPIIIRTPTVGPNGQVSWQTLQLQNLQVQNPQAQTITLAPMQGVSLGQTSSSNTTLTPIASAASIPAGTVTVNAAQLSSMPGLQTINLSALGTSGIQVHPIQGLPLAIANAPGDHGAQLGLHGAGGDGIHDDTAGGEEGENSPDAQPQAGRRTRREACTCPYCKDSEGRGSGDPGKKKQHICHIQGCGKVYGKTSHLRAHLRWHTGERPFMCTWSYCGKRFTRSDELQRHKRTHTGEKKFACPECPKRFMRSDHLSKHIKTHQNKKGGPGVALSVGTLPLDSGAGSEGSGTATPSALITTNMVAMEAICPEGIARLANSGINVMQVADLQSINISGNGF
Sequence of Transcriptional activator Myb (Homo sapiens) (P10242 whole entry, looked up): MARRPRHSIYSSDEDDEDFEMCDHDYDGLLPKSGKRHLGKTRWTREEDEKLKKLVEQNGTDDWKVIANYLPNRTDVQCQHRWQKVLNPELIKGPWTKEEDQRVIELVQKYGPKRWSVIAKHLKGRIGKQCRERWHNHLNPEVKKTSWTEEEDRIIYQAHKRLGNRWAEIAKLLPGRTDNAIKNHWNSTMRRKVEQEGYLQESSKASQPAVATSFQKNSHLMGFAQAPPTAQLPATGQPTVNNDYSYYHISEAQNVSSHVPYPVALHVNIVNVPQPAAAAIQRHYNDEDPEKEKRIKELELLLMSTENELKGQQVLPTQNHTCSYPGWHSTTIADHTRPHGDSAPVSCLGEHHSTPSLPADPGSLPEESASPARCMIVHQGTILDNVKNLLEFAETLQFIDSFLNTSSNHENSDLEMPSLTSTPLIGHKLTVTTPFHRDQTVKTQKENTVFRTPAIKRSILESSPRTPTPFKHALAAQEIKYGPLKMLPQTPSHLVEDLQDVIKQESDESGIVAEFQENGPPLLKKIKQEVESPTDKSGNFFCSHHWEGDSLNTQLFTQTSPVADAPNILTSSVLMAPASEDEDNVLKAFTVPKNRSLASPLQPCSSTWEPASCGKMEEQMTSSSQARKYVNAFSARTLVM

In the case of `Nc1ccc(Cl)c(Cl)c1`, the result in experiment [1], in [3], in experiment [4], in experiment [5], in experiment [6] and in [7] was inactive. For the same molecule, the outcome in [9], in [10], in experiment [11], in experiment [12], in [13] and in experiment [14] was inactive. The molecule was classed as inactive in experiment [15], in experiment [16], in experiment [17], in experiment [18], in experiment [19] and in experiment [20]. The AC50 in [2] was 134 µM (active); in experiment [8] it was 135 µM (active).

With `O=C(O)c1cc[c]([Hg][Cl])cc1`, the outcome in experiment [1], in experiment [2], in experiment [3], in experiment [4], in experiment [5] and in [6] was inactive. The outcome in [7], in experiment [8], in experiment [9], in [10], in experiment [11] and in [13] was inactive. Moreover, the call in [14], in experiment [15], in [16], in [18] and in experiment [19] was inactive. Also, the AC50 was 11.1 µM (active) in [12], 7.19 µM (active) in experiment [17] and 6.74 µM (active) in experiment [20].

For `C=COCCCl`, the outcome in experiment [1], in experiment [2], in experiment [3], in experiment [4], in experiment [5] and in experiment [6] was inactive. The call in experiment [7], in experiment [8], in experiment [9], in [10], in experiment [11] and in experiment [12] was inactive. The call in experiment [13], in [14], in experiment [15], in experiment [16], in experiment [17] and in [18] was inactive. For the same molecule, the molecule was called inactive in experiment [19] and in experiment [20].

Consider `O=CNC(N1CCN(C(NC=O)C(Cl)(Cl)Cl)CC1)C(Cl)(Cl)Cl` (stereo not given), for which the result in experiment [1], in experiment [2], in [3], in experiment [4], in [5] and in [6] was inactive. The molecule was classed as inactive in [7], in [8], in [9], in [11], in experiment [12] and in experiment [13]. The outcome in experiment [14], in experiment [15], in experiment [16], in experiment [17], in experiment [18] and in experiment [19] was inactive. Also, the result in experiment [20] was inactive. Further, the AC50 in experiment [10] was 7.22 µM (active).

By AC50 is commonly meant the midpoint of the concentration-response curve, whichever way the signal moves.
